Bioassay records as filed in PubChem BioAssay.
Compounds with a hit are over-represented: about 27% of the library has one in this group of screens.
CYP2C9 act: CYP2C9 (human) activation. P11712. recombinant CYP2C9, luciferin-H conversion, luminescence; active compounds read high; factor 1 = untreated enzyme, 0 = blocked. activation factor at 5 µM. 1.4% of 96,000 active;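 active means activation factor of 2 or more for CYP2C9 at a 5 µM dose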;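 further: 0 = sulfaphenazole-blocked wells and 1 = vehicle-only wells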
sEH inh: blocks human soluble epoxide hydrolase activity; P34913; recombinant human sEH enzymatic activity assay; inhibition, % at 2 µM; 0.34% of 91,000 active; AID 707; in the data active means inhibition above about 80%
CYP2C9 inhib: human CYP2C9 inhibition; P11712; CYP2C9 Supersomes, luciferin-H conversion, luminescence; inhibition, % at 5 µM; 20% of 96,000 active;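 active means blocking of liver enzyme CYP2C9 beyond about 50% at 5 µM, limit read from the data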
CYP2C19 activ: activators of human cytochrome P450 2C19; recombinant CYP2C19, luciferin-H EGE luminescence; active compounds read high; 0 = fully inhibited enzyme, 1 = untreated enzyme; activation factor at 5 µM; 96,000 tested, under 10 active;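 active means activation factor of at least 2 at 5 µM in the primary screen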;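 further: 0 = wells with 2.5 mM tranylcypromine and 1 = vehicle-only wells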
Target sequence (P33261 whole entry, looked up): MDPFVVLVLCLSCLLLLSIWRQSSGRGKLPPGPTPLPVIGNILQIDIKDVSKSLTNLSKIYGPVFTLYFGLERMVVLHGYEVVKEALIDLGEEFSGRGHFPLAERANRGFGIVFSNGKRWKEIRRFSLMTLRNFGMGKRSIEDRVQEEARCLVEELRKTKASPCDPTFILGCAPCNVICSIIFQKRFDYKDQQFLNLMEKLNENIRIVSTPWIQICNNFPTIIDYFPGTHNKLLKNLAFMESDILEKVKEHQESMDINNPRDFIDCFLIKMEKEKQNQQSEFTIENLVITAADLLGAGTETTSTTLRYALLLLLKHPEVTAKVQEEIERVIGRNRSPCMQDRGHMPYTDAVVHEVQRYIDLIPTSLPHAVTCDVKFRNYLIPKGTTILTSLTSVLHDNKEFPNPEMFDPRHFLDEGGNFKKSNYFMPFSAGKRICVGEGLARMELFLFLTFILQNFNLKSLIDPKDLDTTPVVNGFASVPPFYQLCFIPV
sEH act: soluble epoxide hydrolase (human) activation; P34913; purified human sEH enzymatic activity, activator screen; activation, % at 2 µM; 0.04% of 91,000 active; AID 717; in the data active means activation above about 37%
CYP2C19 inhib: human CYP2C19 inhibition | CYP2C19 Supersomes, luciferin-H EGE luminescence, 30 min | inhibition, % at 5 µM | 21% of 96,000 active | AID 778;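 active means CYP2C19 inhibition above a set limit at 5 µM in the primary screen, cut at about 50% in these data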;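 further: plate controls were negative control wells for no effect and 2.5 mM tranylcypromine positive control for full effect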
The depositor's hits bear a star; / = not tested or not shown.

SMILES | CYP2C9 act | sEH inh | CYP2C9 inhib | CYP2C19 activ | sEH act | CYP2C19 inhib
CC(C)c1nc2ccccc2n1CCC(=O)O | 1.4 | 2 | -36 | 1.4 | 0 | -38
CCOC(=O)c1sc(NS(=O)(=O)c2cc(C)ccc2C)nc1C | 0.1 | 2 | 94* | 0.6 | -4 | 45
CCOC(=O)C(=CNc1cc(C)nn1-c1ccccc1)C(=O)OCC | 0.4 | 6 | 63* | 0.9 | -3 | 14
CS(=O)(=O)N(CC(=O)Nc1ccccc1C(=O)NCc1ccccc1)c1ccc2c(c1)OCCO2 | 0.1 | 28 | 94* | 0.6 | -27 | 36
Cc1nn(-c2ccccn2)c2nc(-c3cccs3)cc(C(=O)NCc3ccco3)c12 | 0.1 | 5 | 86* | 0.4 | -6 | 61*
COc1cc(/C=C/C(=O)N2CCN(CC(O)COc3ccccc3)CC2)cc(OC)c1OC (stereo unspecified) | 1.1 | -4 | -11 | 1 | 7 | 2
CC(C)CCN(C)C1CCN(C(=O)Nc2c(F)cccc2F)CC1 | 1 | -4 | 3 | 1 | 2 | 2
Cc1cc(C)cc(OCC(O)CN2C(=O)NC(C)(C)C2=O)c1 (stereo unspecified) | 0.6 | / | 44 | 0.3 | / | 72*
COc1ccc2c(C(=O)CN3CCN(c4ccccc4)CC3)c[nH]c2c1 | 0.9 | 8 | 11 | 1.1 | -10 | -8
COC(C(=O)Nc1ccc(F)c(F)c1)c1ccccc1 (stereo unspecified) | / | 8 | / | / | -7 | /
O=C(COC(=O)C1CC2C=CC1C2)Nc1ccc2c(c1)OC(F)(F)O2 (stereo unspecified) | / | 30 | / | / | -27 | /
O=C(COc1ccccc1)N1CCN(S(=O)(=O)c2cccs2)CC1 | 0.7 | / | 30 | 0.4 | / | 64*
Cc1ccc(NC(=S)C2=C(O)c3sccc3N(C)S2(=O)=O)cc1 | 0.1 | 3 | 95* | 1 | 0 | -1
CCOC(=O)c1cc(NC(=O)Nc2ccccc2OC)c(C)nc1C | 0.8 | 9 | 21 | 0.9 | -10 | 10
O=C(c1ccco1)N(Cc1ccco1)c1ccc(O)cc1 | 0.5 | / | 54* | 0.6 | / | 36
CCCCNC1=C(Br)C(=O)CC(C)(C)C1 | 1 | 4 | 2 | 0.2 | -4 | 82*
N#Cc1cc2c(=O)n3ccccc3nc2n(CC2CCCO2)c1=N (stereo unspecified) | / | 1 | / | / | -2 | /
COC(=O)C1=C(C)NC2=C(C(=O)CC(C)(C)C2)C1c1cccc(C)n1 (stereo unspecified) | 1.1 | 2 | -15 | 1.1 | -4 | -6
O=C(Nc1ccc(N2C(=O)C3C4C=CC(C4)C3C2=O)cc1)Nc1cccnc1 (stereo unspecified) | 0.4 | 13 | 60* | 0.9 | -13 | 5
CCN(CC)S(=O)(=O)c1cccc(C(=O)N[C@H](C(=O)OCC(=O)Nc2ccccc2)C(C)C)c1 | 0 | 16 | 99* | 0.1 | -14 | 93*
COc1cc(C2Nc3ccccc3C(=O)N2c2ccccc2OC)ccc1O (stereo unspecified) | 0.2 | -14 | 79* | 0.6 | 11 | 41
COC(=O)c1ccccc1NC(=O)CNC(=O)c1ccco1 | 0.7 | -4 | 31 | 0.7 | 6 | 33
CCC(C)[C@H](Nc1nc(-c2ccccc2)nc2c1oc1ccccc12)C(=O)O (stereo partly specified) | 1 | 3 | 2 | 1 | 1 | 3
O=c1[nH][nH]cc1C=Nc1ccccc1O | 0.9 | -11 | 10 | 1 | 12 | 5
Cc1ccc(C2CC(c3ccccc3)n3ncnc3N2)cc1 (stereo unspecified) | 0.4 | / | 65* | 0 | / | 98*
SMILES | CYP2C9 act | sEH inh | CYP2C9 inhib | CYP2C19 activ | sEH act | CYP2C19 inhib
CC(=O)Nc1cccc(C(=O)NC(C)c2ccc(S(N)(=O)=O)cc2)c1 (stereo unspecified) | 0.9 | -1 | 7 | 1.1 | 0 | -6
CCOC(=O)NCC(C)(C)CNC(=O)OCC | 1 | -6 | -4 | 1 | 6 | -1
CCOC(=O)CNC(=O)CSc1nnc(-c2ccco2)n1Cc1ccco1 | 0.9 | 2 | 6 | 0.9 | 0 | 13
c1csc(-c2nn[nH]n2)c1 | 0.6 | 7 | 36 | 0.1 | -6 | 95*
Cc1cccc(C(C)C)c1-n1nnnc1-c1ccccc1 | 0.2 | 10 | 82* | 0.3 | -12 | 70*
c1ccc(Nc2ncnc3c2oc2ccccc23)cc1 | 1 | -5 | -2 | 0.7 | 2 | 29
O=C(COc1ccccc1)NCc1nnc(SCC(=O)Nc2nccs2)n1-c1ccccc1 | 0.8 | 5 | 15 | 1 | -1 | -4
Cc1ccc2nc(-c3ccc(NS(C)(=O)=O)cc3)cc(-c3ccccc3)c2c1 | 0.5 | 14 | 53* | 0.9 | -12 | 10
CNc1ccccc1-n1ccc(-c2ccccc2)n1 | 0.7 | -12 | 29 | 0.3 | 12 | 72*
CCn1c(SCC(=O)N2CCC(C(N)=O)(N3CCCCC3)CC2)nnc1-c1ccccc1 | / | -5 | / | / | 9 | /
CC(=O)c1c(C)n(C)c2ccc(OC(=O)c3ccco3)cc12 | 0.8 | 5 | 23 | 0.8 | 0 | 24
O=C1C2ON(c3ccccc3)C(c3ccccc3F)C2C(=O)N1c1ccccc1 (stereo unspecified) | 0.9 | 8 | 10 | 1.1 | -11 | -7
COc1cccc(-n2nc(-c3ccnn3-c3ccccc3)c(=O)n(C)c2=O)c1 | 0.6 | -4 | 39 | 0.4 | 3 | 62*
COc1cc(C)nc(N2CCCC(C(=O)Nc3cc(Cl)ccc3OC)C2)n1 (stereo unspecified) | 1.1 | 8 | -15 | 0.2 | -6 | 84*
COc1ccc(C(=O)c2cnc(/N=C/N(C)C)s2)cc1 | 0.8 | / | 17 | 0.8 | / | 24
COc1ccc(C(=O)Nc2ccc3c(c2)nc2n3CCSC2)cc1 | 0.7 | / | 33 | 0.7 | / | 28
COCCn1c(SCC(=O)Nc2nnc(C)s2)nnc1-c1c[nH]c2ccccc12 | 0.5 | 1 | 51* | 0.8 | -3 | 19
